Source: PubChem BioAssay (NCI)
The panel holds about 79,000 compounds, 15% with a hit somewhere; the sample as a whole holds those more often. A number with no mark means an inactive call. Calls of active or inactive are those of the source. Cut-off read from the data, not from the text of the source: active = growth inhibition above about 70%; inactive = the rest.

Assay: NCI Yeast Anticancer Drug Screen. Data for the sgs1 strain (AID 173);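 note: 0% = growth of vehicle-only control cultures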
Details: S. cerevisiae sgs1 mutant, at 1.2 µM, active compounds read high
In short: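 Inhibition of yeast growth served as the measure. The mutant strain was treated with each compound, and growth was normalised to cultures receiving vehicle alone.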
`CCOP(=O)(OCC)C(Cc1ccccc1)N=C(c1ccccc1)c1ccccc1` (stereo not drawn) showed a growth inhibition of 7%. For `CCc1ncnc2cc(OCC3CO3)c(OC)cc12` (stereo not drawn), the growth inhibition was 31%. In the case of `CCOC(=O)[C@H]1Nc2ccccc2C2c3ccccc3CC21` (stereo partly drawn), the growth inhibition is reported as -6%. With `O=CNc1ccc2c(c1)C(=O)c1ccccc1-2` the growth inhibition was -2%. `CCOc1ccc2c(c1)c(CC(=O)O)cn2C` gave a growth inhibition of -1%. For `OC1CSCCCSCCSCCCSC1`, the growth inhibition was -9%. For `N#Cc1c(N)[nH]c2ccc(Sc3ccccc3)cc12`, the growth inhibition was -3%. In the case of `Cc1ccc(-c2ccc(Nc3c4ccccc4nc4ccccc34)cc2)cn1`, the growth inhibition is reported as 3%. Work on `c1ccc2c(c1)NC(NC1Nc3ccccc3N1)N2` yielded a growth inhibition of 0%. For `OC(COc1cccc2ccccc12)CN1CCOCC1` (stereo not drawn), the growth inhibition was 29%. `CCC/C(Cl)=N\OC(=O)Nc1ccc(Br)cc1` gave a growth inhibition of 65%. Compound `COc1ccc(/C=C2\SC(=S)N(/C=C/c3nc4ccccc4[nH]c3=O)C2=O)cc1OC` has a growth inhibition of 5%. For `O=C(NNc1ccnc2cc(Cl)ccc12)/C(=C\c1ccccc1Cl)NC(=O)c1ccccc1`, the growth inhibition was 1%. `CSC1=NNC(SC)=NN1` gave a growth inhibition of -5%. With `Cc1c(C2=C(Br)C(=O)N(C)C2=O)c(=O)n(C)c(=O)n1C` the growth inhibition was 2%. Compound `NCCNc1ccc(NCCN)c2c1C(=O)c1c(O)ccc(O)c1C2=O` has a growth inhibition of 11%. For `Cn1c(=O)c(-c2ccccc2)c(N=[N+]=[N-])c2ccccc21`, the growth inhibition was -11%. `CCCCCCCCCCCCCCCCCCOCC(O)COP(=O)(O)OCC1OC(n2cc(F)c(=O)[nH]c2=O)CC1O` (stereo not drawn) gave a growth inhibition of 26%. `CCS(=O)(=O)c1ccc(/C=C/C=N/NC(=S)NCC(C)C)cc1` gave a growth inhibition of -4%. With `CCC(=O)Oc1c(Cl)cc(Cl)c2ccccc12` the growth inhibition was -4%. With `COc1cc2c3c(cccc3c1)C(=O)N(CCN(C)C)C2=O` the growth inhibition was -21%. Compound `CN(C)c1ccc(C(C#N)=C(C#N)C#N)cc1` has a growth inhibition of -1%. Work on `O=C(CCCN1CCC2(CC1)CC(=O)N(N1CCCCCC1)C2=O)c1ccc(F)cc1` yielded a growth inhibition of 43%. `O=C1C2C(C(=O)N1c1ccc(OCc3ccccc3)cc1)C1c3ccccc3C2C2CCCCN21` (stereo not drawn) showed a growth inhibition of -2%. In the case of `CCN(CC)CCC(=O)c1ccc(Oc2ccc(F)cc2)cc1`, the growth inhibition is reported as -12%. `O=Nc1c(NO)ccc2nn(-c3ccccc3)nc12` showed a growth inhibition of 61%. `CC(=O)SCCC[Si](C)(C)CCCSC(C)=O` showed a growth inhibition of -2%. Compound `O=C(O)C1CCCCC1c1c2ccc(=O)c(O)c-2oc2c(O)c(O)ccc12` (stereo not drawn) has a growth inhibition of -11%. With `Cc1ccc(NN(NC(=O)OC(C)C)C(=O)OC(C)C)cc1` the growth inhibition was 1%. Work on `O=C1c2ccccc2C(=O)c2cc(CBr)ccc21` yielded a growth inhibition of -2%. In the case of `Cc1c(C(Cc2ccccc2N(C)C(=O)/C=C\C(=O)O)c2c[nH]c3ccccc23)c2ccccc2n1C` (stereo not drawn), the growth inhibition is reported as -5%. Work on `CC(C)/C(Cl)=N\OC(=O)Nc1ccc(F)cc1` yielded a growth inhibition of -1%. Compound `O=C1OC(=O)C2CCCC3CCCC1C32` (stereo not drawn) has a growth inhibition of 26%. In the case of `CCOC(=O)C(NC(=O)c1ccccc1)(N1CCN(c2cc3c(cc2F)c(=O)c(C(=O)O)cn3C2CC2)CC1)C(F)(F)F` (stereo not drawn), the growth inhibition is reported as -1%. `COc1ccc(NC(=S)N/N=C(\c2ccccc2)c2ccccn2)cc1` showed a growth inhibition of -5%. `C=CCC1=C(C)C(OC(=O)/C=C/c2ccccc2)CC1=O` (stereo not drawn) gave a growth inhibition of -9%. Compound `NNc1c(F)c(F)cc(F)c1F` has a growth inhibition of -3%. Compound `COP(=O)(OC)/C(=C\C1=CN(C(c2ccccc2)(c2ccccc2)c2ccccc2)CN1)NC=O` has a growth inhibition of 13%. `COC(=O)c1cc(-c2ccc(C)cc2)[nH]c(=O)c1C#N` showed a growth inhibition of -4%.

Same assay, conditions: S. cerevisiae sgs1 mutant, at 3.7 µM, active compounds read high
Compound `CCOP(=O)(OCC)C(Cc1ccccc1)N=C(c1ccccc1)c1ccccc1` (stereo not drawn) has a growth inhibition of 10%. Work on `CCc1ncnc2cc(OCC3CO3)c(OC)cc12` (stereo not drawn) yielded a growth inhibition of 53%. For `CCOC(=O)[C@H]1Nc2ccccc2C2c3ccccc3CC21` (stereo partly drawn), the growth inhibition was 4%. Work on `O=CNc1ccc2c(c1)C(=O)c1ccccc1-2` yielded a growth inhibition of 0%. `CCOc1ccc2c(c1)c(CC(=O)O)cn2C` showed a growth inhibition of -3%. With `OC1CSCCCSCCSCCCSC1` the growth inhibition was -5%. With `N#Cc1c(N)[nH]c2ccc(Sc3ccccc3)cc12` the growth inhibition was 5%. `Cc1ccc(-c2ccc(Nc3c4ccccc4nc4ccccc34)cc2)cn1` showed a growth inhibition of 6%. With `c1ccc2c(c1)NC(NC1Nc3ccccc3N1)N2` the growth inhibition was 3%. `OC(COc1cccc2ccccc12)CN1CCOCC1` (stereo not drawn) gave a growth inhibition of 49%. `CCC/C(Cl)=N\OC(=O)Nc1ccc(Br)cc1` showed a growth inhibition of 62%. In the case of `COc1ccc(/C=C2\SC(=S)N(/C=C/c3nc4ccccc4[nH]c3=O)C2=O)cc1OC`, the growth inhibition is reported as 14%. Compound `O=C(NNc1ccnc2cc(Cl)ccc12)/C(=C\c1ccccc1Cl)NC(=O)c1ccccc1` has a growth inhibition of 6%. For `CSC1=NNC(SC)=NN1`, the growth inhibition was -11%. `Cc1c(C2=C(Br)C(=O)N(C)C2=O)c(=O)n(C)c(=O)n1C` gave a growth inhibition of 11%. `NCCNc1ccc(NCCN)c2c1C(=O)c1c(O)ccc(O)c1C2=O` showed a growth inhibition of 42%. Compound `Cn1c(=O)c(-c2ccccc2)c(N=[N+]=[N-])c2ccccc21` has a growth inhibition of -13%. Compound `CCCCCCCCCCCCCCCCCCOCC(O)COP(=O)(O)OCC1OC(n2cc(F)c(=O)[nH]c2=O)CC1O` (stereo not drawn) has a growth inhibition of 19%. For `CCS(=O)(=O)c1ccc(/C=C/C=N/NC(=S)NCC(C)C)cc1`, the growth inhibition was 1%. Work on `CCC(=O)Oc1c(Cl)cc(Cl)c2ccccc12` yielded a growth inhibition of -3%. Work on `COc1cc2c3c(cccc3c1)C(=O)N(CCN(C)C)C2=O` yielded a growth inhibition of -14%. In the case of `CN(C)c1ccc(C(C#N)=C(C#N)C#N)cc1`, the growth inhibition is reported as -3%. Work on `O=C(CCCN1CCC2(CC1)CC(=O)N(N1CCCCCC1)C2=O)c1ccc(F)cc1` yielded a growth inhibition of 45%. Compound `O=C1C2C(C(=O)N1c1ccc(OCc3ccccc3)cc1)C1c3ccccc3C2C2CCCCN21` (stereo not drawn) has a growth inhibition of -1%. `CCN(CC)CCC(=O)c1ccc(Oc2ccc(F)cc2)cc1` showed a growth inhibition of -2%. In the case of `O=Nc1c(NO)ccc2nn(-c3ccccc3)nc12`, the growth inhibition is reported as 79% (active). `CC(=O)SCCC[Si](C)(C)CCCSC(C)=O` gave a growth inhibition of 22%. With `O=C(O)C1CCCCC1c1c2ccc(=O)c(O)c-2oc2c(O)c(O)ccc12` (stereo not drawn) the growth inhibition was -20%. `Cc1ccc(NN(NC(=O)OC(C)C)C(=O)OC(C)C)cc1` gave a growth inhibition of 1%. In the case of `O=C1c2ccccc2C(=O)c2cc(CBr)ccc21`, the growth inhibition is reported as -14%. `Cc1c(C(Cc2ccccc2N(C)C(=O)/C=C\C(=O)O)c2c[nH]c3ccccc23)c2ccccc2n1C` (stereo not drawn) showed a growth inhibition of -4%. For `CC(C)/C(Cl)=N\OC(=O)Nc1ccc(F)cc1`, the growth inhibition was -2%. In the case of `O=C1OC(=O)C2CCCC3CCCC1C32` (stereo not drawn), the growth inhibition is reported as 78% (active). In the case of `CCOC(=O)C(NC(=O)c1ccccc1)(N1CCN(c2cc3c(cc2F)c(=O)c(C(=O)O)cn3C2CC2)CC1)C(F)(F)F` (stereo not drawn), the growth inhibition is reported as 0%. Compound `COc1ccc(NC(=S)N/N=C(\c2ccccc2)c2ccccn2)cc1` has a growth inhibition of -4%. With `C=CCC1=C(C)C(OC(=O)/C=C/c2ccccc2)CC1=O` (stereo not drawn) the growth inhibition was 26%. In the case of `NNc1c(F)c(F)cc(F)c1F`, the growth inhibition is reported as 8%. With `COP(=O)(OC)/C(=C\C1=CN(C(c2ccccc2)(c2ccccc2)c2ccccc2)CN1)NC=O` the growth inhibition was 20%. `COC(=O)c1cc(-c2ccc(C)cc2)[nH]c(=O)c1C#N` showed a growth inhibition of -1%.
